Test results reported in paper doi:10.1101/2024.03.05.583629.

How the values were obtained:
pT7_6His-AlfaTag-HOXD13 = pT7_6His-AlfaTag-HOXD13 (human, UniProt P35453 263-343); assay: PADIT-seq; conditions: dsDNA, one strand shown
pT7_6His-AlfaTag-ZIF268 = pT7_6His-AlfaTag-ZIF268 (human, UniProt P18146 335-423); assay: PADIT-seq; conditions: dsDNA, one strand shown

Chain of pT7_6His-AlfaTag-HOXD13 (P35453 263-343): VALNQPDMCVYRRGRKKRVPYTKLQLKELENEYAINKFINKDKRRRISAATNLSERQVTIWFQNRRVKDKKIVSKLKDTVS

Sequence | binding signal (pT7_6His-AlfaTag-HOXD13) [log2FC] | binding signal (pT7_6His-AlfaTag-ZIF268) [log2FC]
CTCGAGGATATCAAGATCTGGCCTCGGCGCGTGGACTGGAACCTCTAGCTAGCCGACTCACTATAGGGATAATCGCCCTGAGCAAAGACC | -0.334 ± 0.121 | 0.0272 ± 0.108
CTCGAGGATATCAAGATCTGGCCTCGGCCACATAAAAGGAACCTCTAGCTAGCCGACTCACTATAGGGATAATCGCCCTGAGCAAAGACC | 2.6 ± 0.0844 | 0.0607 ± 0.0948
CTCGAGGATATCAAGATCTGGCCTCGGCATTTTACTCGGAACCTCTAGCTAGCCGACTCACTATAGGGATAATCGCCCTGAGCAAAGACC | 0.755 ± 0.0905 | 0.0783 ± 0.0882
CTCGAGGATATCAAGATCTGGCCTCGGCATTTTACGGGGAACCTCTAGCTAGCCGACTCACTATAGGGATAATCGCCCTGAGCAAAGACC | 3.18 ± 0.0854 | 0.0766 ± 0.0939
CTCGAGGATATCAAGATCTGGCCTCGGCCAGATAAAAGGAACCTCTAGCTAGCCGACTCACTATAGGGATAATCGCCCTGAGCAAAGACC | 0.383 ± 0.117 | 0.0449 ± 0.11
CTCGAGGATATCAAGATCTGGCCTCGGCGCGTGGATAGGAACCTCTAGCTAGCCGACTCACTATAGGGATAATCGCCCTGAGCAAAGACC | -0.997 ± 0.122 | 0.0372 ± 0.0987
CTCGAGGATATCAAGATCTGGCCTCGGCCGCCCACTTGGAACCTCTAGCTAGCCGACTCACTATAGGGATAATCGCCCTGAGCAAAGACC | -0.908 ± 0.133 | 0.543 ± 0.104
CTCGAGGATATCAAGATCTGGCCTCGGCCGCCAGCGCGGAACCTCTAGCTAGCCGACTCACTATAGGGATAATCGCCCTGAGCAAAGACC | -0.898 ± 0.171 | 0.462 ± 0.139
CTCGAGGATATCAAGATCTGGCCTCGGCAGTGTAAAAGGAACCTCTAGCTAGCCGACTCACTATAGGGATAATCGCCCTGAGCAAAGACC | 0.712 ± 0.08 | 0.045 ± 0.0778
CTCGAGGATATCAAGATCTGGCCTCGGCATTTTAAGAGGAACCTCTAGCTAGCCGACTCACTATAGGGATAATCGCCCTGAGCAAAGACC | 2.98 ± 0.0964 | 0.0486 ± 0.104
CTCGAGGATATCAAGATCTGGCCTCGGCCCCCTAAAAGGAACCTCTAGCTAGCCGACTCACTATAGGGATAATCGCCCTGAGCAAAGACC | 0.578 ± 0.0983 | 0.267 ± 0.0922
CTCGAGGATATCAAGATCTGGCCTCGGCGCGTGGGGTGGAACCTCTAGCTAGCCGACTCACTATAGGGATAATCGCCCTGAGCAAAGACC | -1.1 ± 0.157 | 1.28 ± 0.111
CTCGAGGATATCAAGATCTGGCCTCGGCGCGTGGTTAGGAACCTCTAGCTAGCCGACTCACTATAGGGATAATCGCCCTGAGCAAAGACC | -0.958 ± 0.117 | 0.357 ± 0.094
CTCGAGGATATCAAGATCTGGCCTCGGCGTTTTATTGGGAACCTCTAGCTAGCCGACTCACTATAGGGATAATCGCCCTGAGCAAAGACC | 3.37 ± 0.0853 | 0.0618 ± 0.0949
CTCGAGGATATCAAGATCTGGCCTCGGCCGCCTACGCGGAACCTCTAGCTAGCCGACTCACTATAGGGATAATCGCCCTGAGCAAAGACC | -0.992 ± 0.109 | 1.76 ± 0.0783
CTCGAGGATATCAAGATCTGGCCTCGGCCTTTTACGAGGAACCTCTAGCTAGCCGACTCACTATAGGGATAATCGCCCTGAGCAAAGACC | 3.52 ± 0.0778 | 0.0308 ± 0.0876
CTCGAGGATATCAAGATCTGGCCTCGGCAGTTGGGCGGGAACCTCTAGCTAGCCGACTCACTATAGGGATAATCGCCCTGAGCAAAGACC | -0.843 ± 0.104 | 0.102 ± 0.086
CTCGAGGATATCAAGATCTGGCCTCGGCCTTTTACGGGGAACCTCTAGCTAGCCGACTCACTATAGGGATAATCGCCCTGAGCAAAGACC | 3.14 ± 0.0784 | 0.0515 ± 0.0862
CTCGAGGATATCAAGATCTGGCCTCGGCCGCCCGCGCGGAACCTCTAGCTAGCCGACTCACTATAGGGATAATCGCCCTGAGCAAAGACC | – | 0.122 ± 0.126
CTCGAGGATATCAAGATCTGGCCTCGGCCTTTTAGTGGGAACCTCTAGCTAGCCGACTCACTATAGGGATAATCGCCCTGAGCAAAGACC | 1.46 ± 0.0766 | 0.00894 ± 0.0794
CTCGAGGATATCAAGATCTGGCCTCGGCCTTTGGGCGGGAACCTCTAGCTAGCCGACTCACTATAGGGATAATCGCCCTGAGCAAAGACC | -0.932 ± 0.115 | 0.262 ± 0.0913
CTCGAGGATATCAAGATCTGGCCTCGGCCTTTTAAAAGGAACCTCTAGCTAGCCGACTCACTATAGGGATAATCGCCCTGAGCAAAGACC | 2.5 ± 0.0673 | 0.098 ± 0.0706
CTCGAGGATATCAAGATCTGGCCTCGGCCAAGTAAAAGGAACCTCTAGCTAGCCGACTCACTATAGGGATAATCGCCCTGAGCAAAGACC | 0.682 ± 0.11 | 0.0157 ± 0.107
CTCGAGGATATCAAGATCTGGCCTCGGCGCGTGGCATGGAACCTCTAGCTAGCCGACTCACTATAGGGATAATCGCCCTGAGCAAAGACC | -1.09 ± 0.127 | 0.0324 ± 0.101
CTCGAGGATATCAAGATCTGGCCTCGGCTCACTAAAAGGAACCTCTAGCTAGCCGACTCACTATAGGGATAATCGCCCTGAGCAAAGACC | 0.718 ± 0.11 | 0.00307 ± 0.107

Sequence | binding signal (pT7_6His-AlfaTag-HOXD13) [log2FC] | binding signal (pT7_6His-AlfaTag-ZIF268) [log2FC]
CTCGAGGATATCAAGATCTGGCCTCGGCGCGTGGTACGGAACCTCTAGCTAGCCGACTCACTATAGGGATAATCGCCCTGAGCAAAGACC | -0.921 ± 0.116 | 0.427 ± 0.0903
CTCGAGGATATCAAGATCTGGCCTCGGCATCCTAAAAGGAACCTCTAGCTAGCCGACTCACTATAGGGATAATCGCCCTGAGCAAAGACC | 0.337 ± 0.103 | 0.0323 ± 0.0965
CTCGAGGATATCAAGATCTGGCCTCGGCGCGGATGCGGGAACCTCTAGCTAGCCGACTCACTATAGGGATAATCGCCCTGAGCAAAGACC | 0.465 ± 0.106 | 0.109 ± 0.102
CTCGAGGATATCAAGATCTGGCCTCGGCAGGTTAAAAGGAACCTCTAGCTAGCCGACTCACTATAGGGATAATCGCCCTGAGCAAAGACC | 0.752 ± 0.0728 | 0.0674 ± 0.0711
CTCGAGGATATCAAGATCTGGCCTCGGCCGCTTTCGCGGAACCTCTAGCTAGCCGACTCACTATAGGGATAATCGCCCTGAGCAAAGACC | -1.06 ± 0.128 | 0.0116 ± 0.104
CTCGAGGATATCAAGATCTGGCCTCGGCTTTTTATTTGGAACCTCTAGCTAGCCGACTCACTATAGGGATAATCGCCCTGAGCAAAGACC | 2.91 ± 0.0833 | 0.188 ± 0.0912
CTCGAGGATATCAAGATCTGGCCTCGGCGCGCGTGCGGGAACCTCTAGCTAGCCGACTCACTATAGGGATAATCGCCCTGAGCAAAGACC | – | 0.0362 ± 0.119
CTCGAGGATATCAAGATCTGGCCTCGGCGCGTGGTAAGGAACCTCTAGCTAGCCGACTCACTATAGGGATAATCGCCCTGAGCAAAGACC | -0.999 ± 0.124 | 0.49 ± 0.0946
CTCGAGGATATCAAGATCTGGCCTCGGCCGCCACCGCGGAACCTCTAGCTAGCCGACTCACTATAGGGATAATCGCCCTGAGCAAAGACC | -0.959 ± 0.127 | 0.142 ± 0.0977
CTCGAGGATATCAAGATCTGGCCTCGGCTTATGGGCGGGAACCTCTAGCTAGCCGACTCACTATAGGGATAATCGCCCTGAGCAAAGACC | 1.03 ± 0.0902 | 0.0657 ± 0.0898
CTCGAGGATATCAAGATCTGGCCTCGGCGTTTTAGCCGGAACCTCTAGCTAGCCGACTCACTATAGGGATAATCGCCCTGAGCAAAGACC | -0.579 ± 0.147 | 0.0458 ± 0.125
CTCGAGGATATCAAGATCTGGCCTCGGCGGAGTAAAAGGAACCTCTAGCTAGCCGACTCACTATAGGGATAATCGCCCTGAGCAAAGACC | -0.327 ± 0.108 | 0.0307 ± 0.0975
CTCGAGGATATCAAGATCTGGCCTCGGCTAGTGGGCGGGAACCTCTAGCTAGCCGACTCACTATAGGGATAATCGCCCTGAGCAAAGACC | -0.725 ± 0.112 | 1.78 ± 0.084
CTCGAGGATATCAAGATCTGGCCTCGGCACACCACGCGGAACCTCTAGCTAGCCGACTCACTATAGGGATAATCGCCCTGAGCAAAGACC | -0.837 ± 0.131 | 0.0231 ± 0.103
CTCGAGGATATCAAGATCTGGCCTCGGCTTTTTATCGGGAACCTCTAGCTAGCCGACTCACTATAGGGATAATCGCCCTGAGCAAAGACC | 1.91 ± 0.0856 | 0.00149 ± 0.091
CTCGAGGATATCAAGATCTGGCCTCGGCCCTGTAAAAGGAACCTCTAGCTAGCCGACTCACTATAGGGATAATCGCCCTGAGCAAAGACC | 2.46 ± 0.085 | 0.046 ± 0.0931
CTCGAGGATATCAAGATCTGGCCTCGGCAGGATAAAAGGAACCTCTAGCTAGCCGACTCACTATAGGGATAATCGCCCTGAGCAAAGACC | 0.374 ± 0.0721 | 0.0545 ± 0.0675
CTCGAGGATATCAAGATCTGGCCTCGGCCTTTTATGCGGAACCTCTAGCTAGCCGACTCACTATAGGGATAATCGCCCTGAGCAAAGACC | 1.88 ± 0.0756 | 0.00428 ± 0.0795
CTCGAGGATATCAAGATCTGGCCTCGGCCGCCGACGCGGAACCTCTAGCTAGCCGACTCACTATAGGGATAATCGCCCTGAGCAAAGACC | -0.893 ± 0.142 | 0.21 ± 0.115
CTCGAGGATATCAAGATCTGGCCTCGGCCGATGGGCGGGAACCTCTAGCTAGCCGACTCACTATAGGGATAATCGCCCTGAGCAAAGACC | -1.02 ± 0.115 | 0.00701 ± 0.0902
CTCGAGGATATCAAGATCTGGCCTCGGCAGAATAAAAGGAACCTCTAGCTAGCCGACTCACTATAGGGATAATCGCCCTGAGCAAAGACC | 0.976 ± 0.0851 | 0.0567 ± 0.0846
CTCGAGGATATCAAGATCTGGCCTCGGCGCGTGGGTCGGAACCTCTAGCTAGCCGACTCACTATAGGGATAATCGCCCTGAGCAAAGACC | -0.691 ± 0.125 | 1.38 ± 0.0983
CTCGAGGATATCAAGATCTGGCCTCGGCCCTTTAAAAGGAACCTCTAGCTAGCCGACTCACTATAGGGATAATCGCCCTGAGCAAAGACC | 2.14 ± 0.0827 | 0.0924 ± 0.0888
CTCGAGGATATCAAGATCTGGCCTCGGCGTTTTAGGCGGAACCTCTAGCTAGCCGACTCACTATAGGGATAATCGCCCTGAGCAAAGACC | -0.768 ± 0.146 | 0.0528 ± 0.123
